Screens: PubChem BioAssay, National Center for Advancing Translational Sciences (NCATS)
VP16 counter – VP16 counterscreen qHTS for inhibitors of ROR gamma transcriptional activity. Drosophila S2 Gal4-VP16 UAS-luciferase, luminescence, 20 h. Potency, µM (top dose mostly 53.6 µM), for the others: at the top dose activity, negative = inhibition, most hits filed as inhibitors. hit rate 3.5% among 310,000;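 note: Gal4-VP16 expression switched on by copper sulfate through the metallothionein promoter; potency is the fitted concentration of half-maximal effect; % is set by controls: 0 for no effect and ±100 for the full control effect; nearly all actives have a fitted effect of over 50% in size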
CtBP-E1A inh – qHTS Assay for Inhibitors of the CtBP/E1A Interaction; CtBP / adenovirus E1A interaction (AlphaScreen); AlphaScreen GST-E1A/His-CtBP binding, 1536-well; hits give low values; activity change, % (concentration not given with the values); hit rate 0.49% among 340,000; AID 651724, 2012; in the data active = activity change below about -65%; inconclusive = mostly about -30% to -63%; note: % is set by controls: 0 for no effect and ±100 for the full control effect
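In 5 uL wells, 23 nL compound meets equimolar GST-E1A and His-CtBP (5X stock 125 nM each) for 2 h, 37 °C. Beads (5X, 50 ug/mL) then 1 h, 37 °C, dark.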
Six1-Eya2 blk – qHTS Assay for Inhibitors of the Six1/Eya2 Interaction. AID 651725, 2012. Homeobox protein SIX1 (Homo sapiens) + Protein phosphatase EYA2 (Homo sapiens), …. activity change, % (concentration not given with the values). hit rate 0.56% among 360,000. AlphaScreen GST-Six1/His-Eya2 binding, biochemical; hits give low values; in the data active = activity change below about -65%; inconclusive = mostly about -30% to -63%; note: % is set by controls: 0 for no effect and ±100 for the full control effect
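Compounds are tested against tagged Six1 and Eya2 proteins bridged by glutathione donor and nickel acceptor beads; after a one-hour incubation at 37 °C without light, AlphaScreen emission is recorded.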
MBNL1-CUG inh – qHTS Assay for Inhibitors of MBNL1-poly(CUG) RNA binding | Muscleblind-like protein 1 (Homo sapiens), Q9NR56 | TR-FRET MBNL1-His/biotin-(CUG)12 binding, 665/545 ratio | Potency, µM (highest dose often 57.5 µM), for the others: at the top dose activity change, negative = inhibition, actives largely listed as inhibitors | hit rate 0.036% among 280,000 | AID 2675, 2010; active = well fitted inhibition curve with a large enough effect in the signal ratio, with a control signal flat, not every such curve was filed as active; inconclusive = small, poorly fitted or top-dose-only effect, or effect the other way, or a change in a side signal; inactive = no such curve, though single readings can be large or run the other way; the % refers to the signal ratio; note: potency is the fitted concentration of half-maximal effect; % is set by controls: 0 for no effect and ±100 for the full control effect
Target sequence (Q9NR56 whole entry, looked up): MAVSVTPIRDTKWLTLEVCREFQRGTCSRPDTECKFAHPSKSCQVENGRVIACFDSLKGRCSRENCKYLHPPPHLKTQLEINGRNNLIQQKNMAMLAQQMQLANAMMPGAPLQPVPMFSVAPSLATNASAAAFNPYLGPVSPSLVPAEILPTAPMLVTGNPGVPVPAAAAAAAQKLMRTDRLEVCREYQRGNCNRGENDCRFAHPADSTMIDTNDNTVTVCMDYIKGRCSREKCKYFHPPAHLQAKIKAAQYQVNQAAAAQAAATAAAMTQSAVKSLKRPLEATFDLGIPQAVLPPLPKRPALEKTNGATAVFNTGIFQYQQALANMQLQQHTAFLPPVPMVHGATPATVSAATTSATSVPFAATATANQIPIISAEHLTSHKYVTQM
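Inhibition of protein-RNA binding appears as loss of TR-FRET between terbium anti-His antibody on MBNL1-His and streptavidin-XL665 on biotin-(CUG)12. Activity is normalized to buffer-only and uninhibited-complex controls.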
CBFb RUNX1 block – qHTS Assay for Compounds Blocking the Interaction Between CBF-beta and RUNX1 for the Treatment of Acute Myeloid Leukemia; Runt-related transcription factor 1 (Homo sapiens) + Core-binding factor subunit beta …; AlphaScreen CBFb-His/RUNX1-biotin binding, biochemical; Potency, µM (doses to about 59.8 µM), for the others: at the highest dose activity, negative = inhibition, most hits filed as inhibitors; 230,000 tested, under 10 active; AID 1477, 2009; note: % of control where 0% means no effect
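Bead-based AlphaScreen assay; binding partners His-tagged CBF-beta and biotinylated RUNX1 at 30 nM each. Compound exposure 15 min after a 20-min protein preincubation; bead step 90 min; all steps at room temperature.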
RORg inh – qHTS for inhibitors of ROR gamma transcriptional activity; Potency, µM (titrated, usually from 53.6 µM), without a hit: at the top dose activity change, negative = inhibition, actives largely listed as inhibitors; Nuclear receptor ROR-gamma (Mus musculus), P51450; AID 2551, 2010; Drosophila S2 Gal4-RORgamma UAS-luciferase reporter, 20 h; hit rate 5.4% among 310,000; note: potency is the fitted concentration of half-maximal effect; % is set by controls: 0 for no effect and ±100 for the full control effect; nearly all actives have a fitted effect of over 60% in size
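In this cell-based reporter format, copper sulfate (700 uM final) drives Gal4–ROR gamma fusion expression from a metallothionein promoter in Drosophila Schneider cells; compounds preincubated 1 hr, reporter read after 20 hr at ambient temperature.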
Active calls of the source: *; ? = inconclusive; / = not tested or not shown; [ ] = remark or other dose. Hits are enriched below; roughly 5.5% of the tested compounds scored in any of these assays. Unless noted, calls come from the whole dose curve; as a rule, active = well fitted curve in the direction sought with a large enough effect; inconclusive = small, poorly fitted or top-dose-only effect, or another doubt; inactive = no such curve, though single readings can be large; an effect the other way counts as inactive or inconclusive.

SMILES	VP16 counter	CtBP-E1A inh	Six1-Eya2 blk	MBNL1-CUG inh	CBFb RUNX1 block	RORg inh
CCN(CC(=O)Nc1cc(S(=O)(=O)N2CCOCC2)ccc1C)Cc1ccccc1	/	-1	-9	/	/	/
Cc1ccc(C2=N/C(=C\c3cccc(F)c3)C(=O)O2)cc1	-4%	-2	4	4%	/	-16%
COCc1ccc(C(=O)N2CCCC(Nc3ccc4c(c3)OCCO4)C2)o1 (configuration not stated)	-3%	6	-4	-4%	/	64%
O=C(N/N=C/c1sc(N2CCOCC2)nc1-c1ccccc1)c1ccc(O)cc1	-3%	-12	?	?	-11%	5%
CNC(=O)c1[nH]cnc1C(=O)Nc1ccc(OC)cc1	-70%	/	-14	-5%	9%	5.6µM*
COc1cccc2c1nc(C)c1cc(C)oc12	-16%	-2	-9	-6%	-8%	-77%
CCOc1ccccc1NC(=S)N1CCC(c2nc3ccccc3o2)CC1	?	/	-3	/	-4%	11µM*
COc1ccc(C(=O)N/N=C/c2sc(N3CCOCC3)nc2-c2ccccc2)cc1OC	7%	11	-24	-3%	-4%	2.8µM*
CCOC(=O)c1c(N)sc2c1CCC(C)C2 (configuration not stated)	-22%	-6	-7	-1%	0%	-24%
CC1CNC(=S)N(c2ccc(F)cc2)C1=O (configuration not stated)	/	0	8	/	/	/
Cc1nc(CN(C)C(=O)c2cc(COc3ccc4ncccc4c3)on2)cs1	6.3µM*	6	-3	-4%	3%	?
Cc1ccc(-c2nn(-c3ccccc3)cc2CNCc2ccccc2)cc1	14µM*	11	9	-6%	1%	?
CC1CCN(C(C(=O)O)c2ccccc2)CC1 (configuration not stated)	-15%	6	5	/	-9%	9%
O=C(CN(Cc1ccco1)C(=O)c1cccc(F)c1)Nc1ccccc1C(F)(F)F	/	-20	-2	/	/	/
COc1ccc2c(c1)O[C@@H](c1cccc(C(F)(F)F)c1)[C@H](OC(=O)NCc1ccco1)C2=O	-3%	/	/	/	0%	-2%
CC(=O)O[C@H]1CC(=O)OC(C)(C)C2CC(=O)[C@]3(C)C(CC[C@@](C)([C@@H](O[C@@H]4O[C@H](CO)[C@@H](O)[C@H](O)[C@H]4O)c4ccoc4)[C@@]34O[C@@H]4C(=O)O)[C@]21C (some centres not stated)	/	9	4	/	/	/
S=C(N/N=C/c1ccccc1Cl)Nc1cccc(Cl)c1Cl	11µM*	/	-5	3%	5%	0.4µM*
Cc1ccc2nc(NC(=O)CCCC(=O)O)sc2c1	0.79µM*	/	10	5%	-3%	1.1µM*
CC(=NNC(=S)N1CCCCC1)c1ccccn1	/	-16	-87*	/	/	/
CSCC[C@H](NC(=O)c1cccs1)C(=O)N1CCC2(CC1)NCCc1[nH]cnc12	-7%	1	1	-6%	/	0%
Cc1ccc(Sc2ncnc3onc(C)c23)cc1	22µM*	7	0	0%	1%	10µM*
COc1ccc(O[C@H]2C=C[C@@H](c3ccccc3)O[C@@H]2CO/N=C\[C@@H](C)[C@H](OCc2ccccc2)C(C)C)cc1	-1%[10 µM]	/	/	/	18%[13.1 µM]	-2%[10 µM]
COc1ccc(NC(=O)c2ccc3c(=O)n(-c4ccc(OC)cc4OC)c(=S)[nH]c3c2)c(OC)c1	8.9µM*	-3	-14	6%	-17%	2.8µM*
COC(=O)c1[nH]c2cc(OC)ccc2c1NC(=O)c1c(F)cccc1F	-11%	/	-1	13%	5%	4%
COc1cc(/C=N/NC(=O)c2ccc(Cl)cc2)ccc1OCC(=O)N1CC(C)OC(C)C1 (configuration not stated)	-1%	-6	6	23%	7%	17%
SMILES	VP16 counter	CtBP-E1A inh	Six1-Eya2 blk	MBNL1-CUG inh	CBFb RUNX1 block	RORg inh
COC(=O)CSCC(=O)Nc1nnc(-c2cccc(C)c2)s1	-29%	/	2	68%	5%	13µM*
O=C(/C=C/c1ccccc1)Nc1cccc(C(=O)NC2CC2)c1	/	11	8	/	/	/
Cc1ccc(C)c(NC(=O)Cc2nc(CNCC(C)C)cs2)c1	3%	-1	6	-4%	/	-4%
C/C(=N\NC(=O)C(=O)Nc1cccc(Cl)c1)c1ccncc1	5.6µM*	1	3	/	-2%	?
O=[N+]([O-])c1cc(/C=N/Nc2nc3ccccc3[nH]2)c(O)cc1O	3.2µM*	-99*	-97*	?	0%	3.5µM*
COc1ccc(C2(C(=O)NCCCN3CCOCC3)CCOCC2)cc1	-5%	3	8	8%	3%	3.5µM*
COC(=O)C/C=C\[C@@H](C)[C@@H](/C=N\O[C@@H]1O[C@H](COC(C)=O)[C@@H](OC(C)=O)[C@H](OC(C)=O)[C@H]1OC(C)=O)NS(=O)(=O)c1ccc(C)cc1	-5%[10 µM]	/	/	/	19%[13.1 µM]	-5%[10 µM]
CCOC(=O)N1CCC(n2c(=S)[nH]c3cc(OC)c(OC)cc3c2=O)CC1	11µM*	-2	-1	-4%	4%	?
Cn1cccc1Cc1nnc(SCC(=O)Nc2nccs2)n1CCc1ccccc1	?	-8	-18	1%	-4%	18µM*
CC(=O)c1c(C)[nH]c(C(=O)CSc2nc3ccccc3n2C)c1C	?	-3	-2	15%	-6%	17%
CCn1c(-c2csc(-c3ccc(Cl)cc3)n2)n[nH]c1=S	?	3	0	-3%	0%	1.3µM*
COc1ccc(OC)c(NC(=O)Cn2nc(C)c3ccccc3c2=O)c1	-5%	2	-8	2%	/	7%
CC1=C(C(=O)OCc2ccccc2)C(c2ccc(Cl)cc2)NC(=O)N1CCCC(=O)O (configuration not stated)	8%	4	-2	12%	/	16µM*
CC(=O)c1c(C)[nH]c(C(=O)OCC(=O)Nc2cc(Cl)ccc2[N+](=O)[O-])c1C	16µM*	-12	-27	?	-4%	?
CCN(CC)c1ccc(-c2nn3c(-c4ccccc4OC)nnc3s2)cc1	14µM*	9	7	-1%	14%	?
NC(Cc1ccc(F)cc1)c1csc(Nc2ccc(C(F)(F)F)cn2)n1 (configuration not stated)	/	-6	-5	/	/	/
COc1cc2oc(=O)c3c4c(cc5ccc(c1CCN(C)C)c2c53)OCO4	-27%	/	/	/	0%	?
CCc1nc(N[C@H](C(=O)O)C(C)C)c2oc3ccccc3c2n1	9%	0	18	-7%	-5%	-5%
